We go through eight sequences from publication PMC7862700, “An all-to-all approach to the identification of sequence-specific readers for epigenetic DNA modifications on cytosine”.

Common to all, as to assay: DAPPL (digital affinity profiling via proximity ligation, sequencing); 10 mM Tris-HCl pH 7.5, 50 mM NaCl, 1 mM DTT, 4% glycerol, room temperature, 30 min; GST-TFs on glutathione beads, 16-mer random dsDNA library, 0.1% formaldehyde crosslink after washing; high values mean tight binding
What all share (settings): protein: recombinant; tags: N-terminal GST; dsDNA, one strand shown

For one experiment, the target named is T1, ERF (Homo sapiens, UniProt P50548 1-548).
T1 sequence: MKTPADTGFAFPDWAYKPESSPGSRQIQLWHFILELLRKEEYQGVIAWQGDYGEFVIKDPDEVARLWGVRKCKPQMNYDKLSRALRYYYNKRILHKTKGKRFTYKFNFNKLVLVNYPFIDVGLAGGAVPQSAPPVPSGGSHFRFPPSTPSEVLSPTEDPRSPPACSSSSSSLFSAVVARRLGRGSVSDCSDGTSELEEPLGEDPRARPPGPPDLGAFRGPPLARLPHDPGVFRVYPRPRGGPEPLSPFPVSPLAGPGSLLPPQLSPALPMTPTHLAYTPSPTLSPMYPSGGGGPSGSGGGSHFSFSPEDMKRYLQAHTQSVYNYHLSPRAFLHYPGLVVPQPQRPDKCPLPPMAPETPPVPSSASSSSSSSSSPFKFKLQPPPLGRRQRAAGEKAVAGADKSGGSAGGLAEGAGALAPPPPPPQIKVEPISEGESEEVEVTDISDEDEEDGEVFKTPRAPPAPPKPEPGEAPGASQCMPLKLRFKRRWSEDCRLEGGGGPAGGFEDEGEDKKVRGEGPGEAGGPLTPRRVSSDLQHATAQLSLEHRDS
The method, boiled down:
(§1)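 Each value of binding signal is a hexamer's read frequency for a factor divided by the same hexamer's frequency in the tag-only sample. Barcoded, bead-captured GST fusions of human transcription factors made in yeast were pooled with that sample and incubated with 200 nmole of a random double-stranded 16-mer DNA library in Tris/NaCl/DTT/glycerol buffer at room temperature for 30 min. Washing, 0.1% formaldehyde crosslinking, proximity ligation, PCR and Illumina NextSeq500 sequencing followed.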

The next experiment has as its target T2, ETV3L (Homo sapiens, UniProt Q6ZN32 1-361).
T2 sequence: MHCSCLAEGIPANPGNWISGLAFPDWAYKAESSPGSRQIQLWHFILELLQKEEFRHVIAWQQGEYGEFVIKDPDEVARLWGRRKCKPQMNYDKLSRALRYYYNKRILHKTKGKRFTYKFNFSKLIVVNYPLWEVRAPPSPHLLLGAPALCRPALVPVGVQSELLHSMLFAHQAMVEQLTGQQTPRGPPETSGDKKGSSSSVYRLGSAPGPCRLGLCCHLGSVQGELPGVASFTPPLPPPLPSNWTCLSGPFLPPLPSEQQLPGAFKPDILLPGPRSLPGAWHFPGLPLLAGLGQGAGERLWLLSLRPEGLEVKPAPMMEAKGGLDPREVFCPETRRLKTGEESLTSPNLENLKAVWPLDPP
An outline of the steps: as §1

The target of a further experiment is T3, ETS2 (Homo sapiens, UniProt P15036 1-469).
T3 sequence: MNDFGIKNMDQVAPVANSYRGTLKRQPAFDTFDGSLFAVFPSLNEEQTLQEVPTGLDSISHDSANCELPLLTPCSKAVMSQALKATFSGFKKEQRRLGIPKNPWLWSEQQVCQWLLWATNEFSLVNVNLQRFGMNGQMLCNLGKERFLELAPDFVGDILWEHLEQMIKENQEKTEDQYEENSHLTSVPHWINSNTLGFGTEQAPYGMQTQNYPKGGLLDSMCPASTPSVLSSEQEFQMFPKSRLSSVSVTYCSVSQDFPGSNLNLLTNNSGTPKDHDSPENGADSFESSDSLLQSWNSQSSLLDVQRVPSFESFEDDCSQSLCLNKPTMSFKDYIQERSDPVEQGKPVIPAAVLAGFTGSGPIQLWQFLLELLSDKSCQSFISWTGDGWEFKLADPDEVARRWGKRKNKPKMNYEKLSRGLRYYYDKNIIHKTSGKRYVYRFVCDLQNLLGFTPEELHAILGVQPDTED
An outline of the steps:
as §1

The target in a further experiment is T4, SPDEF (Homo sapiens, UniProt O95238 1-335).
T4 sequence: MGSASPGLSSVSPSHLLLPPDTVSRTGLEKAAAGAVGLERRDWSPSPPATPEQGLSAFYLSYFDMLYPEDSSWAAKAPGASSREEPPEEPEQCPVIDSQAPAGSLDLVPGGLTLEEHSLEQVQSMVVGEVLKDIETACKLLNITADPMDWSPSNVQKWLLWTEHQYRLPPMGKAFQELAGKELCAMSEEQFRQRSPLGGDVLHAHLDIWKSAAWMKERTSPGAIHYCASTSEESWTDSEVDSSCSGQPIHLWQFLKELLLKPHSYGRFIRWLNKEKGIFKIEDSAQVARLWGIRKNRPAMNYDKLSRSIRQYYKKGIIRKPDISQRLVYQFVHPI
An outline of the steps: as §1

Another experiment deals with T5, ETV7 (Homo sapiens, UniProt Q9Y603 1-341).
T5 sequence: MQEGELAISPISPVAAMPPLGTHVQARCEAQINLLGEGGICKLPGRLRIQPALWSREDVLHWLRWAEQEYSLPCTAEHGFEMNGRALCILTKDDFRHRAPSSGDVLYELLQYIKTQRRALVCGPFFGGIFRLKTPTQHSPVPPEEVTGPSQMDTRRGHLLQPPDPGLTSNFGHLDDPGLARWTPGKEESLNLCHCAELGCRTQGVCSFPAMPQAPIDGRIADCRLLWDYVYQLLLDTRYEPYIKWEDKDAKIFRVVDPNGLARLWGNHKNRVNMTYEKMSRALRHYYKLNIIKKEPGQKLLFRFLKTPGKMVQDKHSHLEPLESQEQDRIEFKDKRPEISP
An outline of the steps: as §1

A further experiment addresses T6, ETV3 (Homo sapiens, UniProt P41162-2 1-143).
T6 sequence: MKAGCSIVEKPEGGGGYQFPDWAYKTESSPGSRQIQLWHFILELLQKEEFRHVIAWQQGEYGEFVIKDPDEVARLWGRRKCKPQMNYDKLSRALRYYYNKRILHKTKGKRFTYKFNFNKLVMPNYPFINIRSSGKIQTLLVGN
The method, boiled down:
as §1

In a further experiment the target is ETV6 (Homo sapiens, UniProt P41212 1-452). The method, boiled down: as §1
Chain of ETV6 (P41212 whole entry): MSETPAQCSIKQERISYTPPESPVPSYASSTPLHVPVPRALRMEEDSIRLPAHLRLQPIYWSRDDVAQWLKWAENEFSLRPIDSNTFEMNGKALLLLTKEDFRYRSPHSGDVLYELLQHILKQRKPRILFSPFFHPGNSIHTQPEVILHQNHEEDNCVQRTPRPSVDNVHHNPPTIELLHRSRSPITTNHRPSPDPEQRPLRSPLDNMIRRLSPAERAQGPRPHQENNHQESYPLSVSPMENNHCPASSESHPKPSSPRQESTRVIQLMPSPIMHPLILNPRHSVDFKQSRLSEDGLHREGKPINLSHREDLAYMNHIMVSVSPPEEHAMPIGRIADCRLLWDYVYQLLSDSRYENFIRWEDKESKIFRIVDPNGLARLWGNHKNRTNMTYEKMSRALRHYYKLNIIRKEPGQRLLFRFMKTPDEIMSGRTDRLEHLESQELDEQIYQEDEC

With TCGATA, the binding signal with ERF was 1.24 fold enrichment (6-mer frequency, TF over GST control); with ETV3L, 1.13 fold enrichment (6-mer frequency, TF over GST control); in the experiment with ETS2 it was 1.06 fold enrichment (6-mer frequency, TF over GST control); with SPDEF, 1.07 fold enrichment (6-mer frequency, TF over GST control); with ETV7, 1.07 fold enrichment (6-mer frequency, TF over GST control); in the experiment with ETV3 it was 1.11 fold enrichment (6-mer frequency, TF over GST control). Further, the binding signal in the experiment with ETV6 is 1.01 fold enrichment (6-mer frequency, TF over GST control).

Turning to AGGTAT, the binding signal with ERF was 1.16 fold enrichment (6-mer frequency, TF over GST control); in the experiment with ETV3L, 1.02 fold enrichment (6-mer frequency, TF over GST control); with ETS2 it was 1 fold enrichment (6-mer frequency, TF over GST control); with SPDEF it was 1.12 fold enrichment (6-mer frequency, TF over GST control); with ETV7, 1.12 fold enrichment (6-mer frequency, TF over GST control); with ETV3 it was 1.11 fold enrichment (6-mer frequency, TF over GST control). The binding signal with ETV6 was 1.01 fold enrichment (6-mer frequency, TF over GST control).

As for TGCGTT, the binding signal with ERF was 1.2 fold enrichment (6-mer frequency, TF over GST control); in the experiment with ETV3L, 1.11 fold enrichment (6-mer frequency, TF over GST control); with ETS2, 1.09 fold enrichment (6-mer frequency, TF over GST control); with SPDEF, 1.08 fold enrichment (6-mer frequency, TF over GST control); in the experiment with ETV7 it was 1.24 fold enrichment (6-mer frequency, TF over GST control); with ETV3 it was 1.06 fold enrichment (6-mer frequency, TF over GST control).

Take ATTGAA: the binding signal with ERF is 1.14 fold enrichment (6-mer frequency, TF over GST control); with ETV3L, 1.1 fold enrichment (6-mer frequency, TF over GST control); in the experiment with ETS2, 1.09 fold enrichment (6-mer frequency, TF over GST control); in the experiment with SPDEF, 1.07 fold enrichment (6-mer frequency, TF over GST control); with ETV7 it was 1.14 fold enrichment (6-mer frequency, TF over GST control); in the experiment with ETV3, 1.03 fold enrichment (6-mer frequency, TF over GST control). Also, the binding signal with ETV6 is 1.08 fold enrichment (6-mer frequency, TF over GST control).

ATGAAG: the binding signal in the experiment with ERF was 1.12 fold enrichment (6-mer frequency, TF over GST control); in the experiment with ETV3L it was 1.05 fold enrichment (6-mer frequency, TF over GST control); with ETS2, 1.06 fold enrichment (6-mer frequency, TF over GST control); with SPDEF, 1.07 fold enrichment (6-mer frequency, TF over GST control); in the experiment with ETV7 it was 1.09 fold enrichment (6-mer frequency, TF over GST control); in the experiment with ETV3, 1.03 fold enrichment (6-mer frequency, TF over GST control). In the experiment with ETV6, the binding signal was 1.03 fold enrichment (6-mer frequency, TF over GST control).

For the sequence GGTGTT, the binding signal with ERF is 1.14 fold enrichment (6-mer frequency, TF over GST control); with ETV3L, 1.07 fold enrichment (6-mer frequency, TF over GST control); in the experiment with ETS2 it was 1.08 fold enrichment (6-mer frequency, TF over GST control); with SPDEF, 1.1 fold enrichment (6-mer frequency, TF over GST control); in the experiment with ETV7, 1.01 fold enrichment (6-mer frequency, TF over GST control); in the experiment with ETV3, 1.05 fold enrichment (6-mer frequency, TF over GST control). The binding signal with ETV6 was 1.1 fold enrichment (6-mer frequency, TF over GST control).

On to CGAGTT, for which the binding signal with ERF is 1.08 fold enrichment (6-mer frequency, TF over GST control); with ETV3L, 1.16 fold enrichment (6-mer frequency, TF over GST control); with ETS2, 1.07 fold enrichment (6-mer frequency, TF over GST control); with SPDEF, 1.02 fold enrichment (6-mer frequency, TF over GST control); in the experiment with ETV7, 1.08 fold enrichment (6-mer frequency, TF over GST control); in the experiment with ETV3, 1.12 fold enrichment (6-mer frequency, TF over GST control). Further, the binding signal with ETV6 was 1.13 fold enrichment (6-mer frequency, TF over GST control).

Turning to GGCTAG, the binding signal with ERF was 1.17 fold enrichment (6-mer frequency, TF over GST control); with ETV3L, 1.06 fold enrichment (6-mer frequency, TF over GST control); in the experiment with ETS2 it was 1.14 fold enrichment (6-mer frequency, TF over GST control); with SPDEF, 1.14 fold enrichment (6-mer frequency, TF over GST control); in the experiment with ETV7, 1.2 fold enrichment (6-mer frequency, TF over GST control); with ETV3, 1.13 fold enrichment (6-mer frequency, TF over GST control). The binding signal in the experiment with ETV6 was 1.18 fold enrichment (6-mer frequency, TF over GST control).
